Where “and” joins values, the source holds several entries; their conditions need not be identical. Identical values can stand only once. Inconclusive results are not listed. A number with no mark means an inactive call. Calls of active or inactive are those of the source. Calls come from the whole dose curve; as a rule, active = well fitted cell-killing curve with a large enough effect; inconclusive = small, poorly fitted or top-dose-only effect, or effect the other way; inactive = no such curve, though single readings can be large or run the other way.
Potency is the fitted concentration of half-maximal effect.

This experiment is described as follows: Viability qHTS for spleen associated tyrosine kinase inhibitor (SYKi) naive MV4-11 cells (AID 1963823). Note: nearly all actives have a fitted effect of over 40% in size. The following applies: MV4-11 AML viability, CellTiter-Glo luminescence, 72 h; series mostly up to 45 µM; viability (% of control): at the top concentration. The text has this:
Department of Medicine, Hematology/Oncology
University Hospital Frankfurt, Germany.
Trials have shown promising clinical activity of the selective SYK inhibitor entospletinib in patients with high expressing HOXA9/MEIS1 acute leukemias. As the development of resistance mechanisms is a common problem in the use of targeted drugs, we performed a chemical library screen to identify drug sensitivities in SYK inhibitor resistant AML cells. […] Glucocorticoids are potent immunosuppressants which work in part by inhibiting the transcription of cytokine genes.
Described herein is a viability screen to look for activity in the SYK inhibitor naive cell line against four NCATS compound libraries (MIPE 5.0, NPC, NPACT, and Kinase) totaling 11372 compounds. Active hits were reacquired for confirmation and further secondary assay testing.
SEQUENCE No. (e.g., 1, 2, 3, etc.); […] (e.g., Cells, Incubation, Reagent, etc.); VALUE; DESCRIPTION.
1; Media; 2uL; white, solid-bottom Corning assay plate.
2; Compounds; 23nL; Echo acoustic dispenser.
3; Cell; 5uL; 500 cells per well.
4: Incubation; 72hr; 37 C, 5% CO2, 95% humidity.
5; Reagent; 3uL; CellTiter-Glo reagent (Promega).
6; Incubation; 10min; room temperature.
7; Detection; Luminescence; ViewLux plate reader (PerkinElmer).
NOTES (numbers refer to Sequence numbers above
1. Quantitative high-throughput screening (qHTS) of small molecule compounds was conducted on naive SYKi MV4-11 cell line.
2. Twenty-three nanoliter of small molecule compounds were added to each assay plates using the Echo acoustic dispenser (Beckman Coulter).
3. Cells were seeded into the assay plates at a final density of 500 cells in 5uL of media per well using the Multi-drop Combi dispenser.
4. Plates were covered with stainless steel gasketed lids and incubated for 72 hours at standard cell culture conditions.
5. Viability was assessed by adding 3uL of CellTiter-Glo detection reagent (Promega).
6. Plates were covered with gasket lids and incubated for 10 minutes at room temperature.
7. Luminescence was measured on a ViewLux plate reader (PerkinElmer).
On the technique in general: Quantitative high-throughput screening tests each substance at several concentrations.
With `Nc1ccc(S(N)(=O)=O)cc1`, the “viability (% of control)” value was 83.3%.

On to `CCC(C)C(=O)OC1CC(O)C23C4OCC5(C(O)CC2C1(C)C(O)O4)C3C(=O)CC1(C)C(c2ccoc2)CC2OC215` (stereo not given), for which the Potency was 0.893 µM (active).

In the case of `C=C1CCC2C(C)(C(=O)OC)CCCC2(C)C1CCC(C)CC(=O)O` (stereo not given), the “viability (% of control)” value is 63.9%.

Consider `O=C(/C=C/C#Cc1cccc(NS(=O)(=O)c2ccccc2)c1)NO`, for which the Potency was 0.407 µM (active).

For `CCOC(=O)C1=C(C)NC(C)=C(C(=O)OCC)C1c1ccccc1/C=C/C(=O)OC(C)(C)C`, the Potency was 9.44 µM (active).

On to `CCC(=O)Nc1cccc(Oc2nc(Nc3ccc(N4CCN(C)CC4)cc3OC)ncc2Cl)c1`, for which the Potency was 1.64 µM (active) and 2.35 µM (active).

Take `CC(=O)NC(C)c1ccc(Oc2ccc(OC(C)C)cc2)cc1` (stereo not given): the Potency is 10.8 µM (active).

With `CCCCCCCCCCCCCCCC[N+](C)(C)Cc1ccccc1`, the Potency is 2.37 µM (active).

Take `CN(CCCNC(=O)c1ccc2nc3c(c(Cl)c2c1)CCCC3)Cc1ccccc1`: the Potency was 5.8 µM (active).

Regarding `NC(=O)C(O[C@@H]1O[C@H](CO[C@@H]2O[C@H](CO)[C@@H](O)[C@H](O)[C@H]2O)[C@@H](O)[C@H](O)[C@H]1O)c1ccccc1` (stereo not given in full), the “viability (% of control)” value is 71.3% [at 17.3 µM].

For the compound `CC(=O)O[C@@](C)(C(=O)/C=C/C(C)(C)O)[C@H]1[C@H](O)C[C@@]2(C)[C@@H]3CC=C4[C@@H](C=C(O)C(=O)C4(C)C)[C@]3(C)C(=O)C[C@]12C`, the Potency was 0.317 µM (active).

With `COc1cc(OC)cc(-c2ccc3c(-c4ccc(F)cc4)[nH]nc3n2)c1`, the “viability (% of control)” value was 87.5%.

In the case of `CC1(C)CCC2(C(=O)OC3OCC(O)C(O)C3O)CCC3(C)C(=CCC4C5(C)CC(O)C(OC6OC(COC7OCC(O)C(O)C7O)C(O)C(O)C6O)C(C)(C)C5CCC43C)C2C1` (stereo not given), the viability (% of control) was 68.8% [at 9.25 µM].

Consider `CCCn1c(=O)c2[nH]c(-c3ccc(OCC(=O)O)cc3)nc2n(CCC)c1=O`, for which the “viability (% of control)” value was 88.7%.

On to `Cc1ccc(Cl)cc1N(CC(=O)Nc1c(F)cccc1F)S(C)(=O)=O`, for which the Potency was 5.17 µM (active).

On to `COC(=O)C1=C(C)NC(C)=C(C(=O)OCCN(C)Cc2ccccc2)C1c1cccc([N+](=O)[O-])c1` (stereo not given), for which the Potency was 11.9 µM (active).

Take `CC1CCC2C(C(=O)O)=CC3(O)CC(C)(C)CC123` (stereo not given): the “viability (% of control)” value was 67.2%.

With `CC(C)(C)Nc1nc2cc(Cl)c(Cl)cc2nc1S(C)(=O)=O`, the Potency is 0.731 µM (active).

On to `CC(C)c1cnn2c(NCc3ccccc3)cc(NCCCCCCN)nc12`, for which the Potency is 16.6 µM (active).

Take `COc1cc(C(=O)OC[C@H]2O[C@@H](OC(C)(C)C(=O)O)[C@H](O)[C@@H](O)[C@@H]2O)cc(OC)c1O`: the “viability (% of control)” value is 74.1% [at 17.3 µM].

Take `CNC[C@H](O)[C@@H](O)[C@H](O)[C@H](O)CO`: the “viability (% of control)” value was 90.1%.

As to `COc1cc(OC)cc(N2CCN(C(=O)Nc3nc4cc(F)ccc4nc3OC)CC2)c1`, the Potency is 0.934 µM (active).

`CC1(C(=O)O)CCCC2(C)C3=CCC4CC3(CCC12)CC4CO` (stereo not given): the “viability (% of control)” value is 80.2%.

For the compound `C=C[C@H]1[C@H](O[C@@H]2O[C@H](CO)[C@@H](O)[C@H](OC(=O)/C=C/c3ccc(O)c(OC)c3)[C@H]2O)OC=C2C(=O)OCC[C@]21O`, the “viability (% of control)” value is 71.3% [at 17.3 µM].

`CC1=C2C3OC(=O)C(C)C3(O)CCC2(C)CCC1=O` (stereo not given): the “viability (% of control)” value is 75.7%.

Take `C=C1c2cccc(O)c2C(O)=C2C(=O)[C@]3(O)C(O)=C(C(N)=O)C(=O)[C@@H](N(C)C)[C@@H]3[C@@H](O)[C@H]12`: the “viability (% of control)” value was 85%.

As for `CC(C)(C)c1ccc(C(=O)CCCN2CCC(OC(c3ccccc3)c3ccccc3)CC2)cc1`, the Potency was 13.3 µM (active).

Turning to `CC(C(=O)O)c1ccc2c(c1)CC(=O)c1ccccc1S2` (stereo not given), the Potency result is “inactive”.

Regarding `COc1cc2ncnc(Nc3ccc(F)c(Cl)c3)c2cc1NC(=O)/C=C/CN1CCCCC1`, the Potency was 1.64 µM (active).

As for `O=c1c(-c2ccccc2)c1-c1ccccc1`, the Potency was 23.7 µM (active).

In the case of `O=C(NCC1CCCCN1)c1cc(OCC(F)(F)F)ccc1OCC(F)(F)F` (stereo not given), the Potency entry is “inactive”.

With `COc1c(OCCCN2CCOCC2)ccc2c3n(c(=NC(=O)c4cnc(N)nc4)nc12)CCN3`, the Potency is 47.3 nM (active) and 53.9 nM (active).

Turning to `NC1CCN(c2nc3c(cc2F)c(=O)c(C(=O)O)cn3-c2ccc(F)cc2F)C1` (stereo not given), the “viability (% of control)” value was 78.8%.

In the case of `COc1ccc(C[C@@H](C)[C@@H](C)Cc2ccc(OC)c(OC)c2)cc1OC`, the Potency was 6.61 µM (active).

For the compound `COc1ccc(C(=O)NCc2cc(C(C)C)no2)cc1OC1CCN(C)CC1`, the “viability (% of control)” value was 66.5%.

For `CC1(N)CCN(c2cccnc2NC(=O)c2nc(-c3ncccc3C(F)(F)F)cnc2N)CC1`, the Potency was 5.9 µM (active).

As for `Cc1ccc(OCCSc2ncccn2)c(Br)c1`, the “viability (% of control)” value is 55.1%.

Turning to `CN1C(=O)[C@@H](NC(=O)c2n[nH]c(Cc3ccccc3)n2)COc2ccccc21`, the “viability (% of control)” value is 76%.

Regarding `COc1c2cc(c(O)c1OC)-c1cc(ccc1O)CCC(O)CCCC2` (stereo not given), the Potency is 12.8 µM (active).

As for `C[C@@H]1C[C@H]2[C@@H]3C[C@H](F)C4=CC(=O)C=C[C@]4(C)[C@@]3(F)[C@@H](O)C[C@]2(C)[C@@]1(O)C(=O)CO`, the Potency is 0.335 µM (active).

Values taken from PubChem BioAssay (NCATS).
